The record followed here is PubChem BioAssay (NCATS).

Molecules are shown by their SMILES. Several values for one entry are separate records, joined by “and”; a condition that tells them apart may be missing. Equal values may be shown once. Results filed as inconclusive are left out. Activity calls are given as the source filed them. Unless noted, calls follow the shape of the dose curve; as a rule, active = well fitted curve in the direction sought with a large enough effect; inconclusive = small, poorly fitted or top-dose-only effect, or another doubt; inactive = no such curve, though single readings can be large; an effect the other way counts as inactive or inconclusive.

Experiment [1] can be described thus: P-glycoprotein substrates identified in KB-8-5-11 adenocarcinoma cell line, qHTS therapeutic library screen (AID 1346987). Also: nearly all actives have a fitted effect of over 65% in size. Also: potency is read from the fitted curve at half-maximal effect. As to activity change, negative = cytotoxicity: % is scaled to controls: 0 for no effect and ±100 for the full control effect. A digest of the protocol:
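Steps: plate 500 KB-8-5-11 cells/well in DMEM + 10% FCS (colchicine removed); pin compounds in dose-response; incubate 72 h, 37 degree C, 5% CO2; add CellTiter-Glo, 5 min; read luminescence.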

In experiment [2] the target is Calcium and integrin-binding protein 1 (Homo sapiens) (UniProt Q99828). As to the kind of experiment: Primary qHTS for Identification of Calcium Integrin Binding Protein 1 (CIB1) Competitor (AID 1508620). Also: top concentration of the series differs between compounds; % is scaled to controls: 0 for no effect and ±100 for the full control effect. A digest of the protocol: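 Fluorescence polarization competition: GST-tagged CIB1 (1 uM final) preincubated with compound 15 min at room temperature, then FITC-labelled alphaIIb peptide (100 nM final) added. After 15 min at room temperature, polarization read at Ex 480/Em 540.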
(In general: Quantitative high-throughput screening tests each substance at several concentrations.)

The nature of experiment [3]: Primary qHTS for inhibitors of nuclear receptor binding SET domain protein 2 (NSD2) in an isogenic RCH-ACV NSD2 p.E1099K mutant (9B) (AID 1645876). Also: nearly all actives have a fitted effect of over 70% in size. Also: potency is read from the fitted curve at half-maximal effect.
A short description of experiment [4]: Primary qHTS for inhibitors of nuclear receptor binding SET domain protein 2 (NSD2) in an RCH-ACV wild type WT cells (2C) (AID 1645877). Also: nearly all actives have a fitted effect of over 70% in size. Also: potency is read from the fitted curve at half-maximal effect.
In experiment [5] the target is Phospholipid hydroperoxide glutathione peroxidase GPX4 (Homo sapiens) (UniProt P36969). The experiment is described as follows: Primary qHTS Assay for Inhibitors of Recombinant Selenoprotein Glutathione Peroxidase 4 (GPX4) (AID 1845192). Also: nearly all actives have a fitted effect of over 65% in size. As to activity change, negative = inhibition: % is scaled to controls: 0 for no effect and ±100 for the full control effect. The settings on record: outcome: dose series up to 50 µM unless noted. In a few lines: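 GR-coupled assay: recombinant GPX4 preincubated 30 min with compound at room temperature; final 200 nM GPX4, 1 mM GSH, 0.5 mM cumene hydroperoxide, 0.5 mM NADPH, 100 nM GR, 0.01% BSA, pH 7.5 Tris. NADPH fluorescence (340/450 nm) read at 0 and 15 min.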

Experiment [6] has as its target Luciferin 4-monooxygenase (Photinus pyralis) (UniProt P08659). As to the kind of experiment: Primary firefly luciferase (FLuc) qHTS assay for identification of artifact compounds. (AID 1845220). Also: nearly all actives have a fitted effect of over 60% in size.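 As to activity change, negative = inhibition: plate controls were DMSO vehicle for no effect and no enzyme for full effect.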 A digest of the protocol: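 Titrated compounds were incubated 15 min at RT, protected from light, with luciferin and ATP at 10 uM; reaction started with 10 nM FLuc, luminescence imaged at 5 min, and concentration-response fitted by Hill equation.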

The subject of experiment [7] is Nanoluciferase (engineered Oplophorus gracilirostris luciferase). The experiment is described as follows: Primary Nanoluciferase (NLuc) qHTS assay for identification of artifact compounds. (AID 1845222).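 Also: NLuc secreted into diluted conditioned medium of S16 cells; 0% = DMSO and -100% = no enzyme.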 A digest of the protocol: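 qHTS format, against NLuc in S16 cell-conditioned medium. Nano-Glo substrate 1:100 was added after 15 min at room temperature. Luminescence was taken after a further 5 min.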

The next experiment concerns CASKI. As to the kind of experiment: Primary qHTS to identify gynecologic anti-cancer compounds using libraries of approved drugs and bioactive compounds (AID 1345084). Also: nearly all actives have a fitted effect of over 55% in size. Also: potency is read from the fitted curve at half-maximal effect. The following applies: Gynecologic cancer cell panel viability, ATPlite luminescence, 48 h; series mostly up to 57.5 µM. A digest of the protocol:
(§1)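 Measured: luminescence after ATPlite addition (15 min, RT). Exposure: 48 h, 37 C, 5% CO2.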

In a further experiment the test system is Es-2. Described as above. The settings on record: Gynecologic cancer cell panel viability, ATPlite luminescence, 48 h; series mostly up to 57.5 µM. A digest of the protocol:
as §1
Background: Cellular ATP, detected with luciferase, serves as a proxy for viable cell number.

The subject of another experiment is HeLa. The description is as above. The following applies: Gynecologic cancer cell panel viability, ATPlite luminescence, 48 h; series mostly up to 57.5 µM. In a few lines: as §1
Another experiment concerns JEG-3. The description is as above. The following applies: Gynecologic cancer cell panel viability, ATPlite luminescence, 48 h; series mostly up to 57.5 µM. In a few lines:
as §1

The subject of the next experiment is OV90. Described as above. The following applies: Gynecologic cancer cell panel viability, ATPlite luminescence, 48 h; series mostly up to 57.5 µM. A digest of the protocol:
as §1

In another experiment the test system is Tov112D. Described as above. The following applies: Gynecologic cancer cell panel viability, ATPlite luminescence, 48 h; series mostly up to 57.5 µM. A digest of the protocol: as §1
Experiment [8] relates to Zika virus NS2B-NS3 protease (linked construct). As to the kind of experiment: Primary screen NINDS Rhodamine qHTS for Zika virus inhibitors (AID 1347160). Also: nearly all actives have a fitted effect of over 55% in size. As to activity change, negative = inhibition: % is scaled to controls: 0 for no effect and ±100 for the full control effect. In a few lines:
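Purified NS2B-NS3 protease with the NS2B hydrophilic domain joined by a flexible linker (25 nM) in 10 mM Tris-HCl pH 8.0, 0.01% Tween 20, preincubated 15 min at RT with compound; Rhodamine110 peptide substrate 1.5 µM; fluorescence change over 15 min; 4-parameter Hill fit.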

Experiment [9] addresses Glutathione peroxidase 1 (Homo sapiens) (UniProt P07203). As to the kind of experiment: Primary qHTS Assay for Inhibitors of Recombinant Selenoprotein Glutathione Peroxidase 1 (GPX1) (AID 1845191). Also: nearly all actives have a fitted effect of over 65% in size. Also: potency is read from the fitted curve at half-maximal effect. A digest of the protocol: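 GR-coupled assay: compounds preincubated 30 min at room temperature with GPX1, then reaction started with CHP; final 10 nM GPX1, 1 mM GSH, 0.5 mM CHP, 0.5 mM NADPH, 100 nM GR, 0.01% BSA, pH 7.5 Tris buffer. NADPH fluorescence (340/450 nm) read at 0 and 15 min.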

The nature of experiment [10]: Primary fluorescence-based thiol-reactive (MSTI) qHTS assay for identification of artifact compounds. (AID 1845221).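 Also: thiol-reactive compounds lower the probe fluorescence signal; nearly all actives have a fitted effect of over 65% in size.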 A digest of the protocol: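 Reactivity toward the thiol probe MSTI (4 uM) is scored by fluorescence at Ex/Em 525/598 nm after 1 h at room temperature. Acetyl-MSTI and MSTI define the activity scale.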
The next experiment has as its system Hek293T. As to the kind of experiment: Primary qHTS to identify gynecologic anti-cancer compounds using libraries of approved drugs and bioactive compounds (AID 1345084). Also: nearly all actives have a fitted effect of over 55% in size. Also: potency is read from the fitted curve at half-maximal effect. The following applies: Gynecologic cancer cell panel viability, ATPlite luminescence, 48 h, control line for the selectivity index; series mostly up to 57.5 µM. A digest of the protocol: as §1

Experiment [11] concerns Zika virus NS2B-NS3 protease (unlinked complex). The experiment is described as follows: Primary screen GU Rhodamine qHTS for Zika virus inhibitors: Unlinked NS2B-NS3 protease assay (AID 1347159). Also: % is scaled to controls: 0 for no effect and ±100 for the full control effect; nearly all actives have a fitted effect of over 60% in size. In a few lines: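 Noncovalent NS2B hydrophilic domain/NS3 protease complex (25 nM final) in 10 mM Tris-HCl pH 8.0, 0.01% Tween 20, preincubated 15 min with compounds (up to 114 microM), then 1.5 microM Rhodamine110 substrate. Fluorescence change over 15 min fitted to 4-parameter Hill.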

A short description of experiment [12]: qHTS drug screen for cell cycle checkpoint inhibitors in PARPi-resistant BRCA-mutant ovarian cancer cell lines. (AID 1963452; calls by dose curve; also: potency is read from the fitted curve at half-maximal effect). The settings on record: PEO1/OlaR viability, CellTiter-Glo luminescence, 96 h; for Z-AUC: stronger effect = lower value. In a few lines: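 PEO1, PEO4 and PEO1/OlaR ovarian cancer cells, 600 per well, exposed 96 h at 37C to a dilution series. Viability read by CellTiter-Glo luminescence, normalized to DMSO and empty wells; activity summarized as Z-AUC.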

Sequence of Calcium and integrin-binding protein 1 (Homo sapiens) (Q99828 whole entry, looked up): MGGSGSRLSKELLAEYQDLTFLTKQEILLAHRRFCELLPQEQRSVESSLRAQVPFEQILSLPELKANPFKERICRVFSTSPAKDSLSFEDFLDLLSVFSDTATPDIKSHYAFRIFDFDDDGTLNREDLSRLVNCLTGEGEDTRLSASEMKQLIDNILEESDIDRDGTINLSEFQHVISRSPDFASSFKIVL
Sequence of Glutathione peroxidase 1 (Homo sapiens) (P07203 whole entry, looked up): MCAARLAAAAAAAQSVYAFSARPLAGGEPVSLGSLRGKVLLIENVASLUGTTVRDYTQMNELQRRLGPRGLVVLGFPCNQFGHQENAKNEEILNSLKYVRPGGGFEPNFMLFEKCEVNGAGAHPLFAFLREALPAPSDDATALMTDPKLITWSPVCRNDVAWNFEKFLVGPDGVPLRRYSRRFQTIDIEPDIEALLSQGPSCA
Sequence of Phospholipid hydroperoxide glutathione peroxidase GPX4 (Homo sapiens) (P36969 whole entry, looked up): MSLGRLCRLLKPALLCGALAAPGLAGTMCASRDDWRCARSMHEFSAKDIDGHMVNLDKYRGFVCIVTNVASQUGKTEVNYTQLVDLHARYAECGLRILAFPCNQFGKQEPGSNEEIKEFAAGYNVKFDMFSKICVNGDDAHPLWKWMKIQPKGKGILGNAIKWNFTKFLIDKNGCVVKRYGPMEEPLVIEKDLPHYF

For the compound `CC[C@]1(O)C[C@H]2CN(CCC3C(=Nc4ccccc43)[C@@](C(=O)OC)(c3cc4c(cc3OC)N(C)[C@H]3[C@@](O)(C(N)=O)[C@H](O)[C@]5(CC)C=CCN6CC[C@]43[C@@H]65)C2)C1` (stereo not given in full), the Potency was 3.66 µM (active) in [1]; 0.0515 µM (active) in [3]; 0.023 µM (active) in [4]; 0.199 µM (active) in the experiment on CASKI; 0.794 µM (active) in the experiment with Es-2; 0.398 µM (active) in the experiment on HeLa. Besides, the figures for the Potency in the experiment on JEG-3, in the experiment on OV90 and in the experiment on Tov112D were 0.1 µM (active), 5.01 µM (active) and 0.1 µM (active), respectively. In experiment [2], the result was inactive. In addition, the Potency entry in [5], in experiment [6] and in [7] was “inactive” throughout.

With `COc1ccccc1-c1cc(Nc2cccc(CS(N)(=O)=O)c2)ncn1`, the Potency result in [1], in experiment [8], in [9], in [5], in [6] and in experiment [10] was “inactive” each time. Also, in [7], the Potency entry is “inactive”. Further, the result in [2] was inactive. Further, the Potency is 4.09 µM (active) in experiment [3], 2.9 µM (active) in [4], 22.4 µM (active) with HeLa and 20 µM (active) with Hek293T.

Turning to `N#Cc1cccc(C#N)c1-c1nc2c3ccccc3c3cc(Cl)ccc3c2[nH]1`, the Potency is 23.1 µM (active) in experiment [1] and 10.3 µM (active) in experiment [3]. Further, the Potency result (in [11]; in [5]; in [6]; in experiment [10]; in experiment [7]; in the experiment with CASKI) was “inactive” throughout. Further, the Potency entry in the experiment with Es-2, in the experiment on Hek293T, with JEG-3, in the experiment with OV90 and in the experiment on Tov112D was “inactive” throughout. In addition, in experiment [2], the outcome was inactive.

Turning to `CCOc1cc(CNC2CCCC2)cc(Cl)c1OCc1ccc(Cl)cc1`, the Potency result in [11], in experiment [8], in experiment [9], in experiment [5], in [6] and in experiment [10] was “inactive” throughout. Also, the Potency result (in experiment [7]; in the experiment on JEG-3) was “inactive” each time. In addition, in experiment [2], the outcome was inactive. The Potency was 11.5 µM (active) in experiment [3] and 14.5 µM (active) in [4].

With `NC(=Nc1ccc(CCNCc2cccc(Cl)c2)cc1)c1cccs1`, the Potency was 23.1 µM (active) in [1], 11.5 µM (active) in experiment [3] and 11.5 µM (active) in [4]. For the same compound, the Potency entry in experiment [11], in experiment [8], in experiment [9], in [5], in experiment [6] and in experiment [10] was “inactive” throughout. The Potency result (in [7]; with Es-2; with HeLa; in the experiment with Hek293T; in the experiment with Tov112D) was “inactive” throughout. Further, the outcome in experiment [2] was inactive.

For `CC1CCC2(NC1)OC1CC3C4CC=C5CC(O[C@@H]6O[C@H](CO)[C@@H](O[C@@H]7O[C@@H](C)[C@H](O)[C@@H](O)[C@H]7O)[C@H](O)[C@H]6O[C@@H]6O[C@@H](C)[C@H](O)[C@@H](O)[C@H]6O)CCC5(C)C4CCC3(C)C1C2C` (stereo not given in full), the Potency result in experiment [11], in [8], in experiment [9] and in experiment [5] was “inactive” each time. In experiment [2], the outcome was inactive. Besides, the values for the Potency in experiment [3] and in experiment [4] were 3.46 µM (active) and 3.88 µM (active), respectively. Besides, the activity change, negative = inhibition in experiment [6] was -5.29% [at 11.6 µM] (inactive). Moreover, the activity change, negative = thiol reactive in [10] is 179% [at 11.5 µM] (inactive). Besides, the activity, negative = inhibition in experiment [7] was -1.63% [at 11.6 µM] (inactive). For the same compound, the activity change, negative = cytotoxicity in the experiment on CASKI is -25.1% [at 11.6 µM] (inactive); in the experiment on HeLa, -18.6% [at 11.6 µM] (inactive); with Hek293T it was -11.9% [at 11.6 µM] (inactive); with JEG-3, 4.54% [at 11.6 µM] (inactive); in the experiment on Tov112D, -18.2% [at 11.6 µM] (inactive).

Consider `C[N+]1(C)CCN(CC(O)(c2ccccc2)C2CCCCC2)CC1` (stereo not given), for which the Potency entry in experiment [9] was “inactive”.

For `Cc1nc2c(O)cccc2c(=O)[nH]1`, the Potency entry in experiment [1], in experiment [3] and in [4] was “inactive” in each case.

With `CS(=O)(=O)CCNCc1nc(-c2ccc3ncnc(Nc4ccc(OCc5cccc(F)c5)c(Cl)c4)c3c2)cs1`, the outcome was “inactive [at 9.29 µM]” in [1] and “inactive [at 9.52 µM]” in experiment [9].

Regarding `COc1ccc(C(=O)Nc2sc3c(c2C(N)=O)CCCC3)cc1OC`, the Potency result in experiment [1], in experiment [3], in experiment [4] and in experiment [9] was “inactive” throughout.

On to `COc1cc(F)ccc1-c1ncnc(Nc2cccc(CS(C)(=N)=O)c2)n1` (stereo not given), for which the Potency was 5.17 µM (active) in experiment [1], 0.525 µM (active) in [3] and 0.372 µM (active) in [4]. Further, the Potency entry in experiment [9] and in experiment [5] was “inactive” throughout.

On to `CN1CCN(CCC=C2c3ccccc3Sc3ccc(S(=O)(=O)N(C)C)cc32)CC1`, for which, in [1], the Potency was 23.1 µM (active). Also, in experiment [9], the Potency entry was “inactive”.

With `O=C1NC(=O)/C(=C/c2ccc3nccc(-c4ccncc4)c3c2)S1`, the Potency is 3.66 µM (active) in experiment [1]; 920 nM (active) and 332 nM (active) in experiment [3]; 920 nM (active) and 525 nM (active) in [4]; 1.95 µM (active) in experiment [12]. Further, the Potency result in [5] was “inactive”. Moreover, the Z-AUC in experiment [12] (measured here: PEO1 parental Z-AUC) is -1.47; in experiment [12] (measured here: PEO4 Z-AUC), -1.84.

`N[C@@H](C(=O)N[C@@H]1C(=O)N2C(C(=O)O)=C(CSc3cn[nH]n3)CS[C@H]12)c1ccc(O)cc1`: the Potency in [9] is 18 µM (active). The Potency result in experiment [5] was “inactive”.

Turning to `NC(=O)c1sc(-c2ccsc2)cc1N`, the Potency entry in [1], in experiment [3], in [4] and in experiment [9] was “inactive” throughout.
